{"source": "paper PMC3315485", "about": "“Probing the Informational and Regulatory Plasticity of a Transcription Factor DNA–Binding Domain”", "note": "Positions count from the first letter of the chain named.", "data": [{"target": "T1, MarA wild type (WQR) (Escherichia coli, UniProt P0ACH5 1-127)", "T1 sequence": "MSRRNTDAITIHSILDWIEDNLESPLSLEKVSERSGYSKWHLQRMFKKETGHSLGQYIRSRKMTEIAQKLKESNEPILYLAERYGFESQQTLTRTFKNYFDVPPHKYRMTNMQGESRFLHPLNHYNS", "test": "MITOMI; MITOMI, 295 K (22 C); buffer, salt and pH not stated in the material; high values mean tight binding", "settings": "protein: ivt; label: fluorescent; dsDNA, one strand shown", "how_it_was_run": "(§1)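 MarA protein variants were produced by in vitro transcription and translation using the RTS E. coli HY kit, with tRNA-lys-bodipy-fl added for fluorescent labelling. Each variant was screened by MITOMI against 64 synthesized versions of the mar binding site, and protein and DNA fluorescence were read on Genepix at 295K. Association constants came from MITOMI, and each site's value is relative to the highest-affinity site for that protein variant.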", "values": [{"sequence": "ATGCTACGTTTTGCTAAAT", "binding signal": "0.363 Ka relative to the best site of the variant"}, {"sequence": "ATGTCACGTTTTGCTAAAT", "binding signal": "0.38 Ka relative to the best site of the variant"}, {"sequence": "ATGGAACGTTTTGCTAAAT", "binding signal": "0.299 Ka relative to the best site of the variant"}, {"sequence": "ATGTAGCGTTTTGCTAAAT", "binding signal": "0.284 Ka relative to the best site of the variant"}, {"sequence": "ATGTGGCGTTTTGCTAAAT", "binding signal": "0.242 Ka relative to the best site of the variant"}, {"sequence": "ATGTCCCGTTTTGCTAAAT", "binding signal": "0.181 Ka relative to the best site of the variant"}, {"sequence": "ATGGACCGTTTTGCTAAAT", "binding signal": "0.196 Ka relative to the best site of the variant"}, {"sequence": "ATGACTCGTTTTGCTAAAT", "binding signal": "0.378 Ka relative to the best site of the variant"}, {"sequence": "ATGTTCCGTTTTGCTAAAT", "binding signal": "0.197 Ka relative to the best site of the variant"}, {"sequence": "ATGGCTCGTTTTGCTAAAT", "binding signal": "0.35 Ka relative to the best site of the variant"}, {"sequence": "ATGGAGCGTTTTGCTAAAT", "binding signal": "0.262 Ka relative to the best site of the variant"}, {"sequence": "ATGTGACGTTTTGCTAAAT", "binding signal": "0.253 Ka relative to the best site of the variant"}, {"sequence": "ATGCAACGTTTTGCTAAAT", "binding signal": "0.365 Ka relative to the best site of the variant"}, {"sequence": "ATGGCCCGTTTTGCTAAAT", "binding signal": "0.293 Ka relative to the best site of the variant"}, {"sequence": "ATGCCTCGTTTTGCTAAAT", "binding signal": "0.454 Ka relative to the best site of the variant"}, {"sequence": "ATGGGTCGTTTTGCTAAAT", "binding signal": "0.232 Ka relative to the best site of the variant"}, {"sequence": "ATGAGACGTTTTGCTAAAT", "binding signal": "0.307 Ka relative to the best site of the variant"}, {"sequence": "ATGCTTCGTTTTGCTAAAT", "binding signal": "0.341 Ka relative to the best site of the variant"}, {"sequence": "ATGAATCGTTTTGCTAAAT", "binding signal": "0.215 Ka relative to the best site of the variant"}, {"sequence": "ATGCAGCGTTTTGCTAAAT", "binding signal": "0.293 Ka relative to the best site of the variant"}, {"sequence": "ATGTACCGTTTTGCTAAAT", "binding signal": "0.215 Ka relative to the best site of the variant"}, {"sequence": "ATGCTCCGTTTTGCTAAAT", "binding signal": "0.244 Ka relative to the best site of the variant"}, {"sequence": "ATGAGTCGTTTTGCTAAAT", "binding signal": "0.239 Ka relative to the best site of the variant"}, {"sequence": "ATGTTGCGTTTTGCTAAAT", "binding signal": "0.405 Ka relative to the best site of the variant"}, {"sequence": "ATGCGACGTTTTGCTAAAT", "binding signal": "0.369 Ka relative to the best site of the variant"}, {"sequence": "ATGGGGCGTTTTGCTAAAT", "binding signal": "0.307 Ka relative to the best site of the variant"}, {"sequence": "ATGATGCGTTTTGCTAAAT", "binding signal": "0.319 Ka relative to the best site of the variant"}, {"sequence": "ATGACACGTTTTGCTAAAT", "binding signal": "0.709 Ka relative to the best site of the variant"}, {"sequence": "ATGCCGCGTTTTGCTAAAT", "binding signal": "0.414 Ka relative to the best site of the variant"}, {"sequence": "ATGGATCGTTTTGCTAAAT", "binding signal": "0.224 Ka relative to the best site of the variant"}, {"sequence": "ATGAGCCGTTTTGCTAAAT", "binding signal": "0.237 Ka relative to the best site of the variant"}, {"sequence": "ATGATACGTTTTGCTAAAT", "binding signal": "0.279 Ka relative to the best site of the variant"}]}, {"target": "T2, MarA RQR (Escherichia coli, UniProt P0ACH5 1-127, W40R)", "T2 sequence": "T1 sequence with W40R", "test": "MITOMI; MITOMI, 295 K (22 C); buffer, salt and pH not stated in the material; high values mean tight binding", "settings": "protein: ivt; label: fluorescent; dsDNA, one strand shown", "how_it_was_run": "as §1", "values": [{"sequence": "ATGCTACGTTTTGCTAAAT", "binding signal": "0.117 Ka relative to the best site of the variant"}, {"sequence": "ATGTCACGTTTTGCTAAAT", "binding signal": "0.819 Ka relative to the best site of the variant"}, {"sequence": "ATGGAACGTTTTGCTAAAT", "binding signal": "0.208 Ka relative to the best site of the variant"}, {"sequence": "ATGTAGCGTTTTGCTAAAT", "binding signal": "0.0898 Ka relative to the best site of the variant"}, {"sequence": "ATGTGGCGTTTTGCTAAAT", "binding signal": "0.105 Ka relative to the best site of the variant"}, {"sequence": "ATGTCCCGTTTTGCTAAAT", "binding signal": "1 Ka relative to the best site of the variant"}, {"sequence": "ATGGACCGTTTTGCTAAAT", "binding signal": "0.106 Ka relative to the best site of the variant"}, {"sequence": "ATGACTCGTTTTGCTAAAT", "binding signal": "0.586 Ka relative to the best site of the variant"}, {"sequence": "ATGGCTCGTTTTGCTAAAT", "binding signal": "0.759 Ka relative to the best site of the variant"}, {"sequence": "ATGGAGCGTTTTGCTAAAT", "binding signal": "0.119 Ka relative to the best site of the variant"}, {"sequence": "ATGTGACGTTTTGCTAAAT", "binding signal": "0.11 Ka relative to the best site of the variant"}, {"sequence": "ATGCAACGTTTTGCTAAAT", "binding signal": "0.142 Ka relative to the best site of the variant"}, {"sequence": "ATGGCCCGTTTTGCTAAAT", "binding signal": "0.811 Ka relative to the best site of the variant"}, {"sequence": "ATGCCTCGTTTTGCTAAAT", "binding signal": "0.232 Ka relative to the best site of the variant"}, {"sequence": "ATGGGTCGTTTTGCTAAAT", "binding signal": "0.141 Ka relative to the best site of the variant"}, {"sequence": "ATGAGACGTTTTGCTAAAT", "binding signal": "0.0985 Ka relative to the best site of the variant"}, {"sequence": "ATGCTTCGTTTTGCTAAAT", "binding signal": "0.157 Ka relative to the best site of the variant"}, {"sequence": "ATGAATCGTTTTGCTAAAT", "binding signal": "0.091 Ka relative to the best site of the variant"}, {"sequence": "ATGCAGCGTTTTGCTAAAT", "binding signal": "0.105 Ka relative to the best site of the variant"}, {"sequence": "ATGTACCGTTTTGCTAAAT", "binding signal": "0.142 Ka relative to the best site of the variant"}, {"sequence": "ATGCTCCGTTTTGCTAAAT", "binding signal": "0.108 Ka relative to the best site of the variant"}, {"sequence": "ATGAGTCGTTTTGCTAAAT", "binding signal": "0.136 Ka relative to the best site of the variant"}, {"sequence": "ATGTTGCGTTTTGCTAAAT", "binding signal": "0.193 Ka relative to the best site of the variant"}, {"sequence": "ATGCGACGTTTTGCTAAAT", "binding signal": "0.148 Ka relative to the best site of the variant"}, {"sequence": "ATGGGGCGTTTTGCTAAAT", "binding signal": "0.11 Ka relative to the best site of the variant"}, {"sequence": "ATGATGCGTTTTGCTAAAT", "binding signal": "0.106 Ka relative to the best site of the variant"}, {"sequence": "ATGACACGTTTTGCTAAAT", "binding signal": "0.337 Ka relative to the best site of the variant"}, {"sequence": "ATGCCGCGTTTTGCTAAAT", "binding signal": "0.195 Ka relative to the best site of the variant"}, {"sequence": "ATGGATCGTTTTGCTAAAT", "binding signal": "0.112 Ka relative to the best site of the variant"}, {"sequence": "ATGAGCCGTTTTGCTAAAT", "binding signal": "0.107 Ka relative to the best site of the variant"}, {"sequence": "ATGATACGTTTTGCTAAAT", "binding signal": "0.108 Ka relative to the best site of the variant"}]}]}
